# Only some compounds are listed: those with a hit (about 7.5% of all), similar ones and a draw of the others.
# FMDV inh: antivirals against foot and mouth disease virus. FMDV antiviral cell-based qHTS. Potency, µM (series often up to 57.9 µM), most hits filed as inhibitors. hit rate 1.2% among 410,000. AID 1159524; calls by dose curve; tested in HEK293T cells; further: read-out not given here; nearly all actives have a fitted effect of over 45% in size
# Vaccinia Venus: vaccinia inhibition (Venus reporter) | Vaccinia virus Venus reporter expression, fluorescence | Potency, µM (highest dose often 36.5 µM), hits mostly inhibitors | hit rate 0.46% among 330,000 | AID 720580; calls by dose curve; tested in A549 cells; further: nearly all actives have a fitted effect of over 30% in size
# HCV inh: blocks hepatitis C virus; Potency, µM (titrated, usually from 41.8 µM), actives largely listed as inhibitors; AID 651820; hit rate 3.4% among 340,000; Huh7.5.1 HCVcc-Cre infection, luciferase reporter, 44 h
#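 After 44 h co-culture of compound, cells and HCVcc-Cre (~0.5 moi), substrate is added for 15 min at room temperature and luciferase measured over 15 sec. Cells were seeded at 1,000/well and pre-cultured 4 h.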
# VACV mCherry inh: vaccinia inhibition (mCherry reporter) | Vaccinia virus mCherry reporter infection, fluorescence | AID 720579 | hit rate 0.63% among 310,000 | Potency, µM (titrated, usually from 36.5 µM), usual class: inhibitors; calls by dose curve; tested in A549 cells; further: nearly all actives have a fitted effect of over 35% in size
# HCMV antiviral: blocks human cytomegalovirus replication; HFF cells, HCMV-luciferase reporter, 72 h; hits give low values; activity change, negative = inhibition, % at 57.5 µM; hit rate 4.5% among 410,000; in the data active means activity change below about -60%; inconclusive means no clear call, values can overlap the other calls; inactive means above about -39%
#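 After 16 h attachment at 37C, HFF cells received test compound and HCMV-luciferase (1 PFU/cell); reporter luminescence read 72 h later, data normalized against buffer-only and known inhibitor Salinomycin.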
# FBPA Giardia inh: Giardia lamblia aldolase inhibition; hit rate 0.71% among 290,000; purified Giardia FBPA; Potency, µM (highest dose often 59.6 µM), hits mostly inhibitors; A8B2U2; further: nearly all actives have a fitted effect of over 55% in size
# Target sequence (A8B2U2 whole entry, looked up): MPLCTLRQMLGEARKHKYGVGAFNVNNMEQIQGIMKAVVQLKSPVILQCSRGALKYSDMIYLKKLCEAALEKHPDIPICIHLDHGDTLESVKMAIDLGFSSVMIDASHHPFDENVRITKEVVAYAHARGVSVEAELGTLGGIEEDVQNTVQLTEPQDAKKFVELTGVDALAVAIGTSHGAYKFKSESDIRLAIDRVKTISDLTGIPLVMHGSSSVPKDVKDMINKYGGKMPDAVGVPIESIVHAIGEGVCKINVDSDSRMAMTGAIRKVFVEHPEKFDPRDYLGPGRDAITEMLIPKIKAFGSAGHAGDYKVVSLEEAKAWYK
#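 40 nM FBPA preincubated 10 min at RT with compound (up to 57.5 uM final), then substrate plus GAPDH/TPI/NAD/arsenate coupling and diaphorase/resazurin added. Fluorescence read after 20 min at RT, 525/598 nm.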
# Hits are given with their value; . = inactive; ? = inconclusive; / = no result shown; + = active, no number; [ ] = dose if it differs, or a comment. Unless noted, the call rests on the fitted dose curve; in most records, active means well fitted curve in the direction sought with a large enough effect; inconclusive means small, poorly fitted or top-dose-only effect, or another doubt; inactive means no such curve, though single readings can be large; an effect the other way counts as inactive or inconclusive.
SMILES,FMDV inh,Vaccinia Venus,HCV inh,VACV mCherry inh,HCMV antiviral,FBPA Giardia inh
CCN(CC)CC(O)Cn1c2ccccc2c2ccccc21 (stereo not given),.,.,?,/,?,.
CN(C)C(=O)c1ccc(-c2nc(Nc3ccc(F)cc3)c3ccccc3n2)cc1,.,.,/,.,/,.
C/C(=N\NC(=O)c1nnn(-c2nonc2N)c1CN(C)c1ccccc1)c1ccccn1,.,/,4.47µM,/,/,.
COc1ccccc1-c1nc(SCC(=O)N(C)c2ccccc2)c2c(=O)n(C)c(=O)n(C)c2n1,.,.,6.3µM,.,.,.
COc1ccc(CCNC(=O)C2(c3cccs3)CCOCC2)cc1OC,.,.,/,.,.,/
CCCC1(CCC)C(=O)NC(=Nc2ccccc2)NC1=O,/,.,.,.,.,.
FC(F)(F)c1ccccc1-c1cncnc1NCc1cccnc1,.,/,/,/,/,.
CCN(Cc1ccncc1)C(=S)Nc1ccc(Cl)cc1,.,.,.,.,.,.
CC(C)c1ccc(/C=C2\SC(=S)N(CCC(=O)N3CCCCC3CCO)C2=O)cc1 (stereo not given),11µM,/,.,/,-100,/
CC(=O)Nc1nc2ccccc2n1Cc1ccccc1Cl,?,?,.,.,-96.3,.
CCc1ccc(NC(=O)CN2CCCN(Cc3cccc(Cl)c3)S2(=O)=O)cc1,.,.,/,.,+,/
O=C(CN1C2=NCCCN2c2ccccc21)c1ccc2c(c1)OCO2,/,.,11µM,?,.,.
COc1cc2c(cc1OC)CN(C(=O)/C=C/c1cccc([N+](=O)[O-])c1)CC2,.,.,.,.,.,.
NS(=O)(=O)c1ccc(CCNc2ncnc3c2cnn3-c2cccc(Cl)c2)cc1,?,.,/,.,.,/
COc1cc2cc(C(c3nnnn3C3CCCC3)N3CCCCC3)c(=O)[nH]c2cc1OC (stereo not given),.,.,.,.,.,.
O=C(O)c1ccc2c(c1)N(Cc1cccc(F)c1)C(=O)CS2,.,.,.,.,-100,.
c1ccc(-c2ccccc2OCCCN2CCCCCC2)cc1,.,.,?,?,-72,?
CNC(=O)COC(=O)c1ccc2c(c1)NC(=O)C1CCCN21 (stereo not given),/,/,/,/,/,.
O=C(N[C@H]1CC[C@@]23CCCN2C(=O)CCC[C@H]3[C@H]1Cc1ccccc1)c1cccc(C(F)(F)F)c1,/,/,/,/,.,/
O/N=C/Cc1[nH]c2ccccc2c1-c1ccccc1,.,.,.,?,.,.
O=C(CSc1ccccc1F)NCC(c1cccs1)N1CCOCC1 (stereo not given),.,/,.,/,.,/
CCN1CCN(c2ccc([N+](=O)[O-])c(Sc3nc4ccccc4[nH]3)c2)CC1,.,.,22µM,.,.,.
COc1ccc(C(C#N)N2CCC(c3ccccc3)=N2)cc1 (stereo not given),.,.,.,.,-73,.
COc1ccc(-c2csc(NC(=O)C3CCN(c4ncnc5sc(C)c(C)c45)CC3)n2)cc1OC,8.9µM,?,2.5µM,.,-100,/
CCC(c1ccc(O)c(O)c1)C(CC)c1ccc(O)c(O)c1 (stereo not given),.,.,13µM,3.2µM,/,/
SMILES,FMDV inh,Vaccinia Venus,HCV inh,VACV mCherry inh,HCMV antiviral,FBPA Giardia inh
COc1ccc(O)c(/C=N/NC(=O)CN2CCS(=O)(=O)CC2)c1,.,.,.,3.16µM,.,/
CCCCCCNC(=O)c1cn(CC)c2cc(N3CCN(C)CC3)c(F)cc2c1=O,.,/,10µM,/,.,.
COc1cc2nc(CCc3nc4cc(OC)c(OC)cc4[nH]3)[nH]c2cc1OC,/,.,/,.,/,/
O=C(CC(C(=O)O)n1ccnc1)c1ccc(Cl)cc1 (stereo not given),/,.,/,.,/,/
CCNC(=O)C1CCCN(c2nn3cc(-c4ccc(C)cc4)nc3s2)C1 (stereo not given),20µM,.,/,.,?,/
CCC1CN(Cc2cn[nH]c2-c2ccccc2)Cc2cc(OC)ccc2O1 (stereo not given),.,.,/,.,/,/
COC(=O)CC1C(C)(C)C2(O)OC34CC2C(=O)[C@@]1(C)C3CC[C@]1(C)C4=CC(=O)OC1c1ccoc1 (stereo not given in full),.,.,/,.,/,.
Cc1ccc2[nH]c(C(F)(F)F)cc(=O)c2c1,.,.,.,?,-73.0,.
CC(=O)C(=Nc1ccc(Cl)cc1Cl)NNc1cccc(Cl)c1,.,?,10µM,.[1.46 µM],.,.
CCn1c(NN=O)nc2ccccc21,.,.,6.31µM,?,-103.3,.

# Source: PubChem BioAssay
